Sampled rows, rich in hits. Any-hit rate of the full collection: about 1.3%.
HTT-AS act: activates huntingtin-antisense promoter activity; HEK293 HTT-AS promoter firefly luciferase reporter, 24 h; response scale: percent change from vehicle, -100% = no light; Potency, µM (doses to about 57.5 µM), usual class: activators; 48,000 compounds, 0.24% hits; also: nearly all actives have a fitted effect of over 55% in size
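Firefly luciferase signal from promoter-reporter HEK293 cells was scaled between vehicle (0%) and zero RLU (-100%). Compounds were tested at final concentrations of up to 57.5 uM over 24 h at 37 degrees C. PTC124 at 50 uM final served as control inhibitor.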
GALC G270D act: galactocerebrosidase G270D activity enhancement, cell-based | 145M-Twi-hGALC-G270D cells, HMU-beta-Gal fluorescence, 48 h | AID 1159614 | Potency, µM (top dose mostly 57.5 µM), usual class: activators | P54803 | 45,000 compounds, 0.1% hits; also: nearly all actives have a fitted effect of over 65% in size
Target sequence (P54803 whole entry G286D): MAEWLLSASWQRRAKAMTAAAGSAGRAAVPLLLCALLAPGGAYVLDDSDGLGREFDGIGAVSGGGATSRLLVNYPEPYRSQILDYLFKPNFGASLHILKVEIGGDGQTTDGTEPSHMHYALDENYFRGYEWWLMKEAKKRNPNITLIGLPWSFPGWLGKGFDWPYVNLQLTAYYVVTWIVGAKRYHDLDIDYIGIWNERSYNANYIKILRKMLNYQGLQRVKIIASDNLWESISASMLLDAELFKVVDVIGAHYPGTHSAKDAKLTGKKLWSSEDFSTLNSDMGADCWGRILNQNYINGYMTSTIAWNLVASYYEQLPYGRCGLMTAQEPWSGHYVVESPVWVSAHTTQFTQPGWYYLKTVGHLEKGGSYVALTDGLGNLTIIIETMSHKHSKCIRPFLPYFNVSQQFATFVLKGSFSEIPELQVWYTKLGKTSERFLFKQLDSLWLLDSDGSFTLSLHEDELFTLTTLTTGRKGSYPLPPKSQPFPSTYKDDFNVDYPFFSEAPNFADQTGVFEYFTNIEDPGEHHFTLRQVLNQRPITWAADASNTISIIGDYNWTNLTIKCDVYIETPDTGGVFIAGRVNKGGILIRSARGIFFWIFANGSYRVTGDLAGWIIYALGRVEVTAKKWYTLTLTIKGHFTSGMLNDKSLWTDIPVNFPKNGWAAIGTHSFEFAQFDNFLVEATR
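qHTS, 1536-well; 145M-Twi-hGALC-G270D cells (WT line also made) in DMEM/F12 + 10% FBS; compound incubation on live cells; HMU-β-gal 0.1 mM final, pH 5.2, NaTC; carbonate stop; fluorescence increase = enhanced residual activity.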
HTT promoter inh: inhibits huntingtin promoter activity | AID 1508623 | 48,000 compounds, 0.93% hits | Potency, µM (top dose mostly 57.5 µM), actives largely listed as inhibitors | HEK293 HTT promoter firefly luciferase reporter, 24 h; also: nearly all actives have a fitted effect of over 50% in size
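HEK293 cells carrying firefly luciferase reporters were seeded at 2,500 per well in Opti-MEM and cultured for 24 h. They were then treated with compounds at up to 57.5 uM final for 24 h at 37 degrees C before Dual-Glo luminescence readout.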
A number is an active result; - = inactive; ? = inconclusive; . = not tested or not shown. Calls follow the shape of the dose curve; as a rule, active = well fitted curve in the direction sought with a large enough effect; inconclusive = small, poorly fitted or top-dose-only effect, or another doubt; inactive = no such curve, though single readings can be large; an effect the other way counts as inactive or inconclusive.

SMILES	HTT-AS act	GALC G270D act	HTT promoter inh
CC1(C)CCC(CN2CCN(c3ccc(C(=O)NS(=O)(=O)c4ccc(NCC5CCOCC5)c([N+](=O)[O-])c4)c(Oc4cnc5[nH]ccc5c4)c3)CC2)=C(c2ccc(Cl)cc2)C1	-	.	-
COc1ccc(/C=C/C(=O)Nc2ccc3nc4c(c(Nc5ccc(OC)c(OC)c5)c3c2)CCCC4)cc1	-	-	?
COc1ccc(-c2nc(N3CCOCC3)c3sc(CN(C)c4ncc(C(=O)NO)cn4)cc3n2)cn1	?	.	-
CC(C)(Oc1ccc(Cl)cc1)C(=O)OCCCOC(=O)C(C)(C)Oc1ccc(Cl)cc1	-	-	-
Cc1cccc(-n2c(-c3ccco3)nc3c(cnn3-c3ccc(F)cc3)c2=O)c1	-	-	18µM
CSc1ccc(CCNC(=O)C(C)n2nc(C)c3c(C)n(-c4ccccc4)nc3c2=O)cc1 (stereo not given)	-	-	?
CCOC(=O)c1ccc(N2C(=O)c3n[nH]c(-c4cccs4)c3C2c2cccc(O)c2)cc1 (stereo not given)	-	-	?
CCCN(CCC)CC(O)Cn1cc(/C=C/C(=O)c2ccc(OC)cc2)c2ccccc21 (stereo not given)	-	28µM	?
Cc1ccc(NC(=O)CSc2nnc3[nH]c(=O)cc(-c4ccccc4)n23)cc1Cl	14.1µM	-	-
O=C(CCc1ccc(O)cc1)c1c(O)cc(O)cc1O[C@@H]1O[C@H](CO)[C@H](O)[C@H](O)[C@H]1O	-	.	-
Cc1ccc(NC(=O)c2cccc(C(C)(C)C#N)c2)cc1Nc1ccc2ncn(C)c(=O)c2c1	-	.	?
COc1ccc(-c2nc(CSCC(=O)N3CCN(c4cccc(C)c4C)CC3)c(C)o2)cc1OC	-	-	12.6µM
COc1ccccc1NC(=O)CSc1nnc(-c2ccccc2C)o1	?	-	-
Cc1ccc(-n2nc3c(=O)n(C(C)C(=O)NCc4ccccc4C)nc(C)c3c2C)cc1 (stereo not given)	-	-	?
CCS(=O)(=O)c1ncc(Cl)c(C(=O)N(Cc2ccccc2)Cc2ccco2)n1	-	-	35µM
C[C@H](CCC(=O)O)[C@H]1CC[C@H]2[C@H]3[C@@H](CC[C@]12C)[C@@]1(C)CC[C@@H](O)C[C@H]1C[C@@H]3O	-	.	-
COc1ccc(NC(=O)CSc2nnc(-c3ccc(C)cc3)o2)cc1	-	-	-
CCOC(=O)c1ccc(N2C(=O)c3n[nH]c(-c4cccs4)c3C2c2ccc(OCC)cc2)cc1 (stereo not given)	-	-	?
OC[C@H]1O[C@@H](Oc2ccc(O)cc2)[C@H](O)[C@@H](O)[C@H]1O	-	.	-
Cc1ccc(-n2nc3c(=O)n(C(C)C(=O)NCc4ccc(OC(C)C)cc4)nc(C)c3c2C)cc1 (stereo not given)	-	-	7.08µM
c1cc(N[C@@H]2CCNC2)nc(-c2cnc3ccc(-c4cn[nH]c4)cn23)c1	-	.	?
CC1Cc2ccccc2N1S(=O)(=O)c1nnc(NC(=O)c2cccc(F)c2)s1 (stereo not given)	-	-	25.1µM
Cc1cc(NC(=O)CN(C)S(=O)(=O)c2ccc3c(c2)CCCC(=O)N3)ccc1Br	-	-	25.1µM
O=C(Nc1noc2ccccc12)c1cccc(F)c1	2µM	-	-
Cc1cc(Nc2cc(N3CCN(C)CC3)nc(C=Cc3ccccc3)n2)n[nH]1	-	.	?
SMILES	HTT-AS act	GALC G270D act	HTT promoter inh
Cc1nc2cc(-c3ccccc3)nn2c(C)c1CCC(=O)NCc1cccc(Cl)c1	-	-	13µM
N#Cc1nc(/C=C/c2ccc(F)cc2)oc1N1CCCCCC1	-	-	-
Cc1cc(C)cc(-n2c(C)cc(C(=O)C(=O)Nc3ccccc3F)c2C)c1	?	-	-
CCc1ccccc1NC(=O)c1ccc2[nH]c(C)c(C)c2c1	8.91µM	-	-
CCCCCNC(=O)N1CCC(CN(Cc2ccc(Cl)cc2)Cc2ccc([N+](=O)[O-])s2)C1 (stereo not given)	-	.	-
COc1ccccc1-c1cccc(-c2c(O)c3cc(C#N)c(Cl)cc3[nH]c2=O)c1	-	.	-
CCS(=O)(=O)c1ncc(N(Cc2ccccc2)Cc2ccco2)c(C(=O)Nc2cccc(Cl)c2C)n1	-	-	?
CCc1ccc(CNC(=O)C2CCN(C(=O)c3ccc(-n4c(C)cc5ccccc54)s3)CC2)cc1	-	-	?
COc1cc(OC)cc(-c2cc3nc(C)c(CCC(=O)NCc4ccccc4)c(C)n3n2)c1	-	-	2µM
COc1ccc(-c2noc(N3CCC(C(=O)N4CCN(c5ccccc5OC)CC4)CC3)n2)cc1	-	-	12.6µM
O=C(Nc1noc2ccccc12)c1ccc(F)cc1	?	-	-
C[C@@H](Oc1ccc2[nH]nc(C=Cc3cnn(CCO)c3)c2c1)c1c(Cl)cncc1Cl	-	.	?
C[C@H](CCC(=O)O)[C@H]1CC[C@H]2[C@@H]3[C@H](O)C[C@@H]4C[C@H](O)CC[C@]4(C)[C@@H]3CC[C@]12C	-	.	-
CC(=O)c1cccc(NS(=O)(=O)c2cccc(S(=O)(=O)c3ccc(Br)cc3)c2)c1	-	-	31.6µM
Cc1ccc(NC(=O)n2ncc3c(C)cccc32)c(C)c1	7.1µM	?	-
CCc1ccc(NC(=O)C2CCN(c3nc(-c4ccc(OC)cc4)no3)CC2)cc1	-	-	?
CN(C)c1ccc(C(=O)NCCCCCCC(=O)NO)cc1	?	.	-
CCOc1ccc2nc(N(Cc3cccnc3)C(=O)c3cccs3)sc2c1	?	-	-
COc1ccc(CCN2CC(C(=O)NCCc3ccccc3)CC2=O)cc1OC (stereo not given)	-	-	-
COCCCn1c(=N)c(C(=O)NCc2ccco2)cc2c(=O)n3ccccc3nc21	-	-	-
COC(=O)COc1ccc2oc(-c3ccc(OC)cc3)cc(=O)c2c1	?	-	-
Cc1ccc(-c2cc(NC(=O)c3ccccc3Cl)on2)cc1	4.47µM	-	-
Cc1ccc(-n2c(-c3ccco3)nc3c(cnn3-c3ccc(C)cc3)c2=O)cc1	-	-	-
C=C1C(=O)[C@@]23C(CC[C@@H]1[C@H]2O)[C@@]12CO[C@]3(O)[C@@H](O)[C@@H]1C(C)(C)CC[C@@H]2O (stereo not given in full)	-	.	?
Cc1cc2ccccc2n1-c1ccc(C(=O)N2CCC(C(=O)NCc3ccc(Cl)cc3)CC2)s1	-	-	14.1µM
SMILES	HTT-AS act	GALC G270D act	HTT promoter inh
CCc1cnn2c(NCc3ccc[n+]([O-])c3)cc(N3CCCC[C@@H]3CCO)nc12	-	.	?
CCCN(CCC)CC(O)Cn1cc(/C=C/C(=O)c2ccc(C)cc2)c2ccccc21 (stereo not given)	-	-	?
COc1ccc(Cl)cc1Nc1sc(C(=O)c2ccccc2)c(N)c1C(=O)Nc1ccccc1	-	-	28µM
Cc1ccc(NC(=O)CCCn2c3ccccc3c(=O)c3cc(C)ccc32)c(Br)c1	-	-	?
CC[C@H](CC[C@@H](C)[C@H]1CC[C@H]2[C@@H]3CC=C4C[C@@H](O)CC[C@]4(C)[C@@H]3CC[C@]12C)C(C)C	-	.	-
COc1ccc(CCNS(=O)(=O)c2ccc(N3CCCCS3(=O)=O)cc2)cc1	-	-	?
Cc1ccc(N2C(=O)CSC23C(=O)N(Cc2ccccc2F)c2ccccc23)cc1F (stereo not given)	-	-	25.1µM
COc1ccc(CCNS(=O)(=O)c2ccc3c(c2)CC(C)N3C(=O)C2CCC2)cc1OC (stereo not given)	-	-	?
